Screening results: PubChem BioAssay, National Center for Advancing Translational Sciences (NCATS)
DT40 TDP1 no CPT = qHTS for Inhibitors of human tyrosyl-DNA phosphodiesterase 1 (TDP1): qHTS in cells in absence of CPT; DT40 Tdp1-/- hTDP1 cells, no CPT, ATP luminescence, 48 h; Potency, µM (doses to about 46.2 µM), for inactives: top-dose activity change, negative = growth inhibition, most hits filed as inhibitors; 420,000 compounds, 15% hits; AID 686978, 2013; also: potency is read from the fitted curve at half-maximal effect; nearly all actives have a fitted effect of over 55% in size
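Cells were dispensed at 400 per well, compounds added by pin tool, plates incubated ≥48 hr at 37 °C, then CellTiter-Glo added for 30 min at room temperature before luminescence reading. Line: DT40 Tdp1-/- complemented with hTDP1; camptothecin omitted.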
DT40 TDP1 CPT = DT40-hTDP1 cell growth loss with CPT; chicken DT40 Tdp1-/-;hTDP1 cells + 20 nM CPT, ATP luminescence, 48 h; Potency, µM (series often up to 46.2 µM), without a hit: at the highest dose activity change, negative = growth inhibition, actives largely listed as inhibitors; 420,000 compounds, 12% hits; AID 686979; also: potency is read from the fitted curve at half-maximal effect; nearly all actives have a fitted effect of over 55% in size
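Chicken DT40 Tdp1-/- cells stably complemented with human TDP1 were seeded at 400 cells/well in medium containing 20 nM camptothecin, exposed to pin-transferred compounds, and grown at 37 °C for at least 48 hr. Viability was read as ATP luminescence.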
HT1080NT lethal = kills 2HG-producing HT-1080-NT fibrosarcoma cells; HT-1080-NT fibrosarcoma viability, CellTiter-Glo ATP luminescence, 48 h; 360,000 compounds, 1.6% hits; AID 686970; Potency, µM (series often up to 46.1 µM), for the others: top-dose activity, negative = less viability, actives largely listed as cytotoxic;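 also: NT is the 2HG producing partner of a matched IDH1 knockdown line; potency is read from the fitted curve at half-maximal effect; 0% = DMSO-treated cells and -100% = media-only wells without cells; nearly all actives have a fitted effect of over 55% in size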
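A 48-hour cytotoxicity screen used HT-1080-NT cells plated 2 hours before compound delivery. ATP-based CellTiter-Glo luminescence measured viability, normalized to DMSO and no-cell controls.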
HT1080 IDH1KD tx = toxicity to HT-1080 IDH1 knockdown cells (counter line); HT-1080 IDH1 knockdown viability, ATP luminescence, 48 h; Potency, µM (series often up to 46.1 µM), for the others: top-dose activity, negative = toxicity, actives largely listed as cytotoxic; 360,000 compounds, 2% hits;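 also: potency is read from the fitted curve at half-maximal effect; 0% = DMSO wells and -100% = cell-free medium wells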
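After a 2 h attachment period, IDH1KD HT-1080 cells took pin-transferred compound for 48 h at 37 °C; ATP-based luminescence after 10 min room-temperature reagent incubation reported viability.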
IL-1B inflam inh = inhibitors of inflammasome signaling (IL-1 beta secretion). activity change, % at 57.5 µM. 360,000 compounds, 4.7% hits. THP-1 LPS/ATP IL-1B secretion, AlphaLISA, 16 h; hits give low values; in the data active = activity change below about -50%; inconclusive = mostly about -30% to -49%
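THP-1 cells pretreated 1 hr with compounds (up to 57.5 uM final), then stimulated with LPS (250 ng/mL final) plus ATP (1.25 mM final); secreted IL-1B measured by AlphaLISA after 16 hr, decreased signal indicating inhibition.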
* = called active by the depositor; u = inconclusive; x = no result given; [ ] = another dose, or the depositor's remark. This is a sample that favours compounds with a hit; in the whole collection about 19% have one here. Unless noted, calls follow the shape of the dose curve; as a rule, active = well fitted curve in the direction sought with a large enough effect; inconclusive = small, poorly fitted or top-dose-only effect, or another doubt; inactive = no such curve, though single readings can be large; an effect the other way counts as inactive or inconclusive. Unless noted, % is scaled to controls: 0 for no effect and ±100 for the full control effect.

SMILES	DT40 TDP1 no CPT	DT40 TDP1 CPT	HT1080NT lethal	HT1080 IDH1KD tx	IL-1B inflam inh
Cc1noc(C)c1C(=O)N1CCC[C@@]2(CCN(c3cccc(-c4ccccc4)c3)C2)C1	18µM*	16µM*	x	x	x
O=C(CSc1nc2nccnc2c(=O)n1Cc1cccs1)Nc1ccccc1	1%	-34%	-3%	-1%	u
COc1cc(CN2CCC(C(=O)NC(c3ccccc3)c3ccsc3)CC2)cc(OC)c1 (stereo unspecified)	21µM*	16µM*	u	u	-24
Cc1onc(-c2ccccc2)c1C(=O)Nc1ccccc1N1CCOCC1	u	u	0%	1%	18
Nc1c(C(=O)c2ccccc2)sc2nsc(SCCN3CCCC3)c12	u	u	12µM*	23µM*	-104*
Cc1ccc(-c2nn(-c3ccccc3)cc2C(N)=O)o1	-12%	-10%	4%	2%	17
COc1cc(NC(=O)c2cccc(C)c2)c(OC)cc1NC(=O)CN1CCCCC1	16µM*	u	-1%	-11%	-62*
Cc1ccc(-c2nnc(-c3ccc4ccccc4c3)o2)cc1	u	u	u	9.2µM*	-9
COc1ccc2cc3c(N)nn(C(=O)c4ccc(F)cc4)c3nc2c1	10µM*	u	0%	-1%	u
COC(=O)c1ccc(CSc2ncnc3c2sc2nc(N4CCOCC4)c4c(c23)CCCC4)o1	18µM*	u	6%	0%	-12
O=C(NC1CCCCCC1)c1ccc2c(c1)sc1nc(-c3ccc(F)cc3)cn12	6.5µM*	u	x	x	x
O=C(Cc1ccc(Cl)cc1)Nc1nc2ccccc2[nH]1	2.1µM*	5.2µM*	-12%	-24%	-3
CCN(CC)c1ccc(CN2CCCCCC2)cc1	-25%	-5%	-6%	3%	-9
CC(=O)c1ccc(NC(=O)Cn2c3ccccc3c3nc(=O)cc(C)n32)cc1	8%	-8%	-8%	-10%	72
CCOC(=O)CSc1cc(CS(=O)c2ccc(Cl)cc2)nc(-c2ccccc2)n1 (stereo unspecified)	u	u	0%	-2%[9.24 µM]	0
CC(=O)Nc1ccc(C2Nc3c(C)cc(C)cc3-c3cc(C)nn32)cc1 (stereo unspecified)	u	18µM*	x	x	x
O=C(NC(Cc1ccccc1)C(=O)O)OCC1c2ccccc2-c2ccccc21 (stereo unspecified)	-3%	-1%	-4%	-9%	57
O=C(c1cc(S(=O)(=O)N2CCOCC2)ccc1Cl)N1CCC(Cc2ccccc2)CC1	u	u	-8%	-24%	-2
CCC(CC)C(=O)N(C)c1c(C)nc2c(OCC(=O)C(C)(C)C)cccn12	u	-20%	u	11%	25
O=C(Nc1ccc(Cl)cc1)c1cc(S(=O)(=O)N2CCCc3ccccc32)ccc1F	15µM*	16µM*	x	x	x
Cc1ccc(C(=O)c2c(C)oc3c2C(=O)C(=O)c2ccccc2-3)cc1	2.6µM*	2.1µM*	u	u	-121*
Cc1ccc(CNC(=O)c2cc(Cl)cc(Cl)c2)n1C	21%	-11%	0%	-4%	33
O=C(C[n+]1cc(-c2ccc(F)cc2)n2c1CCC2)Nc1nc(-c2ccccc2)cs1	u	u	-15%	-30%	-2
Nc1ccn([C@@H]2O[C@H](C(=O)N3CCCN(Cc4cccs4)CC3)[C@@H](O)[C@H]2O)c(=O)n1	0%	18%	1%	5%	6
O=C(Nc1ccccc1)Nc1ccc(C(=O)N2CCCC2)cc1	12µM*	21µM*	u	12µM*	u
SMILES	DT40 TDP1 no CPT	DT40 TDP1 CPT	HT1080NT lethal	HT1080 IDH1KD tx	IL-1B inflam inh
COc1cc(NC(=O)Cn2cnc3c(NCc4ccccc4)ncnc32)cc(OC)c1OC	3%	3%	-25%	-20%	23
COC(=O)C[C@H]1CC[C@H](NC(=O)c2cccc(F)c2)[C@@H](CO)O1	17%	9%	u	12%	0
Cc1cccc(CS(=O)(=O)CC2Nc3ccc(C(=O)NCc4ccccc4Cl)cc3NC2=O)c1 (stereo unspecified)	u	8.2µM*	x	x	x
CCN(CC)S(=O)(=O)c1ccc(C)c(NC(=O)COC(=O)CCC(=O)c2cccs2)c1	-11%	3%	-3%	8%	17
CCOC(=O)c1c(CN2CCOCC2)n(-c2ccccc2)c2cc(Br)c(OC)cc12	21µM*	16µM*	-17%	u	44
Cn1c(=O)c2c(-c3ccccc3)n(-c3cc([N+](=O)[O-])ccc3O)cc2n(C)c1=O	-9%	-26%	11%	10%	33
COC1=CC(=O)OC(c2ccccc2C(F)(F)F)C1 (stereo unspecified)	-12%	-3%	18%	19%	44
COc1ccc2cc(CN(CCCN3CCOCC3)Cc3nnnn3C3CCCC3)c(=O)[nH]c2c1	-21%	u	-1%	-20%	-24
CC(C)(C)c1ccc(C(=O)N2CCC(C(=O)c3ccccc3)CC2)cc1	21µM*	18µM*	-13%	-18%	-75*
CCOC(=O)CCC(NC(=O)c1cncc(O)c1)C(=O)OCC (stereo unspecified)	1%	-8%	2%	-7%	-11
Cc1noc2ncnc(Sc3ccc(Br)cc3)c12	9.2µM*	2.6µM*	-7%	u	-101*
COc1ccc(N2CCN(c3oc(/C=C/c4ccc(F)cc4)nc3C#N)CC2)cc1	8%	-2%	x	x	x
COc1cccc(CNC(=O)C2CCCN(S(=O)(=O)c3cccc4nonc34)C2)c1 (stereo unspecified)	-26%	u	u	0%[9.24 µM]	11
CCc1ccc2c(c1)NC(=O)C2(C)Cc1ccc(C(F)(F)F)nc1 (stereo unspecified)	u	u	5%	14%	15
O=C(c1ccc(Cl)c(S(=O)(=O)N2CCCCCC2)c1)N1CCCC1	-19%	u	2%	-12%	48
CCOc1ccc(NS(=O)(=O)c2ccc(C(=O)N3CCCC(C)C3)cc2)cc1 (stereo unspecified)	16µM*	16µM*	-21%	-24%	50
